Measured values taken from PMC7862700, “An all-to-all approach to the identification of sequence-specific readers for epigenetic DNA modifications on cytosine”.

Assays:
Experiment in all cases: DAPPL (digital affinity profiling via proximity ligation, sequencing); 10 mM Tris-HCl pH 7.5, 50 mM NaCl, 1 mM DTT, 4% glycerol, room temperature, 30 min; GST-TFs on glutathione beads, 16-mer random dsDNA library, 0.1% formaldehyde crosslink after washing; high values mean tight binding
FLI1 = target: T1, FLI1 (Homo sapiens, UniProt Q01543 1-452); settings: protein: recombinant; tags: N-terminal GST; dsDNA, one strand shown
T1 sequence: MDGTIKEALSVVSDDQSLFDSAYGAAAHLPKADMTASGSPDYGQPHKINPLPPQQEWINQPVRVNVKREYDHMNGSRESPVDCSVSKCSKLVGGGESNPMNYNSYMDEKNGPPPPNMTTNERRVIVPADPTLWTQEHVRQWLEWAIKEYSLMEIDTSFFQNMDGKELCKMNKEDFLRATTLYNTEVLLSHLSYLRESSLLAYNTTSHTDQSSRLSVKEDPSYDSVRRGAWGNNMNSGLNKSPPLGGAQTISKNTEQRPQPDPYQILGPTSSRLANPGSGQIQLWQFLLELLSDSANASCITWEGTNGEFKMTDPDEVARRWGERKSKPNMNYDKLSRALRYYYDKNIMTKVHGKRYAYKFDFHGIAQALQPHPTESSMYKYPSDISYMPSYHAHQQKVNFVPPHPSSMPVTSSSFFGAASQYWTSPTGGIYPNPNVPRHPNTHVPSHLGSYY
Method in brief: (§1)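 The binding signal reported is, for every hexamer, its read frequency for a factor over its read frequency for the tag-only sample. Reads came from pools of yeast-expressed, GST-fused human transcription factors on glutathione beads, barcoded with DNA and mixed with that sample, which were incubated with 200 nmole of a random double-stranded 16-mer DNA library in Tris/NaCl/DTT/glycerol buffer at room temperature for 30 min. After washing, the pools were crosslinked with 0.1% formaldehyde, proximity-ligated with BsaI/T4 ligase for 1 h at 37 °C, PCR-amplified and sequenced on an Illumina NextSeq500.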

ELK1 = target: T2, ELK1 (Homo sapiens, UniProt P19419 1-428); settings: protein: recombinant; tags: N-terminal GST; dsDNA, one strand shown
T2 sequence: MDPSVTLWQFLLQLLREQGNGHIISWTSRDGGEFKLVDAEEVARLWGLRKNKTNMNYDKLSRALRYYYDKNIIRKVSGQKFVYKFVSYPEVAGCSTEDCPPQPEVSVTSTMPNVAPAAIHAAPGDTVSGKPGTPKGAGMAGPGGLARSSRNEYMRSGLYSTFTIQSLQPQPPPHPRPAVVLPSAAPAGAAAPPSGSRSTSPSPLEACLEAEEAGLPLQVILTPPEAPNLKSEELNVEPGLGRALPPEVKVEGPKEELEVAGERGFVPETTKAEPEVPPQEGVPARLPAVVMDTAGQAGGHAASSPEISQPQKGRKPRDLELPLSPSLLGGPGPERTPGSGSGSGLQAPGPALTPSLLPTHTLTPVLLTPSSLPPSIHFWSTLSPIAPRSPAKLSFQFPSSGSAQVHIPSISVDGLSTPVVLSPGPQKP
Method in brief: as §1

GABPA = target: T3, GABPA (Homo sapiens, UniProt Q06546 1-454); settings: protein: recombinant; tags: N-terminal GST; dsDNA, one strand shown
T3 sequence: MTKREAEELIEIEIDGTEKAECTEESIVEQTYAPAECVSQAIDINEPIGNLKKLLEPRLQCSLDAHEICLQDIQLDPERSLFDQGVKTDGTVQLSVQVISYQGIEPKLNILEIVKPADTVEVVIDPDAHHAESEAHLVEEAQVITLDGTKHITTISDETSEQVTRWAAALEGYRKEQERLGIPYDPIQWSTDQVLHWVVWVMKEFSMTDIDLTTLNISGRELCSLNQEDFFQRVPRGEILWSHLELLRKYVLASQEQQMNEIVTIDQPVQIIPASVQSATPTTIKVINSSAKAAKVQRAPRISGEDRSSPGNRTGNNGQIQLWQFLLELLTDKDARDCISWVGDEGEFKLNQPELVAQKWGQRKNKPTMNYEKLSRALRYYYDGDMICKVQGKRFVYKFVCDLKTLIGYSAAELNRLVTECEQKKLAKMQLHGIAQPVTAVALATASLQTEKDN
Method in brief: as §1

ERG = target: T4, ERG (Homo sapiens, UniProt P11308 1-479); settings: protein: recombinant; tags: N-terminal GST; dsDNA, one strand shown
T4 sequence: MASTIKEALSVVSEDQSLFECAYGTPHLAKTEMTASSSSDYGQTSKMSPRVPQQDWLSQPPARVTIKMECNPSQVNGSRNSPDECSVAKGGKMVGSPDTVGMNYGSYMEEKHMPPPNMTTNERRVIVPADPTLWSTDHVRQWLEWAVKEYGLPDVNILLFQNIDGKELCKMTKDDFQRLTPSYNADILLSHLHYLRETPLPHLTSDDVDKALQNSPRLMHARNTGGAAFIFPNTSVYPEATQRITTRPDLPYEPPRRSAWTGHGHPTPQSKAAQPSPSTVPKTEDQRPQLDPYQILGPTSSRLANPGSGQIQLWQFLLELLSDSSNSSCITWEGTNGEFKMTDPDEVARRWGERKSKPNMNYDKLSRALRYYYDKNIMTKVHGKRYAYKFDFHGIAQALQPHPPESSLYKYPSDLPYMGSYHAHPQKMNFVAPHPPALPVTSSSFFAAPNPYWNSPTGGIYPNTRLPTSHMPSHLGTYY
Method in brief: as §1

ELF1 = ELF1 (Homo sapiens, UniProt P32519 1-619); settings: protein: recombinant; tags: N-terminal GST; dsDNA, one strand shown
Chain of ELF1 (P32519 whole entry): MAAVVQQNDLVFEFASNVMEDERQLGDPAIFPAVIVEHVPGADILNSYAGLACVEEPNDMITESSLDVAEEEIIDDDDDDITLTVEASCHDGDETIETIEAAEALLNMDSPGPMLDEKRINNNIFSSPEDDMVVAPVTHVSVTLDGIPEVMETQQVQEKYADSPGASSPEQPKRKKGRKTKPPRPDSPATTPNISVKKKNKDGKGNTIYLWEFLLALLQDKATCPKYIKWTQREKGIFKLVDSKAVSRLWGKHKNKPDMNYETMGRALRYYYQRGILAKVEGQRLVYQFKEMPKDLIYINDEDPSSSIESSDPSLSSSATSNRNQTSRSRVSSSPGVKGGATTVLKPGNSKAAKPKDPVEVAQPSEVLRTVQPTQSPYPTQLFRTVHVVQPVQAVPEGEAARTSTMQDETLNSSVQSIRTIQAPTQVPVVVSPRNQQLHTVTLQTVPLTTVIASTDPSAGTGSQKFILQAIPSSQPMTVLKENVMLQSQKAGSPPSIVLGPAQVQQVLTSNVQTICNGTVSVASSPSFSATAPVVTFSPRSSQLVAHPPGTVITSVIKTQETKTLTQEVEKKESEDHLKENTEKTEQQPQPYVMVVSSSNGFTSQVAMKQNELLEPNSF
Method in brief: as §1

EHF = target: T5, EHF (Homo sapiens, UniProt Q9NZC4 1-300); settings: protein: recombinant; tags: N-terminal GST; dsDNA, one strand shown
T5 sequence: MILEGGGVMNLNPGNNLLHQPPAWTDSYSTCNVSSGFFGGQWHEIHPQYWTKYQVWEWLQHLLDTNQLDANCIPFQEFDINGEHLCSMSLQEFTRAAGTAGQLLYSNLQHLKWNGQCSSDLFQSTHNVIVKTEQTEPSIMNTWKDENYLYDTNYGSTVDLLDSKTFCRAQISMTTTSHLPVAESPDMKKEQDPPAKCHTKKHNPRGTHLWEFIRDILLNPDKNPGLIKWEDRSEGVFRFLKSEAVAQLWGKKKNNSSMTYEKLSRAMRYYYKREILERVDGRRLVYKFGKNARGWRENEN
Method in brief: as §1

SPI1 = SPI1 (Homo sapiens, UniProt P17947 1-270); settings: protein: recombinant; tags: N-terminal GST; dsDNA, one strand shown
Method in brief: as §1

SPIB = SPIB (Homo sapiens, UniProt Q01892 1-262); settings: protein: recombinant; tags: N-terminal GST; dsDNA, one strand shown
Chain of SPIB (Q01892 whole entry): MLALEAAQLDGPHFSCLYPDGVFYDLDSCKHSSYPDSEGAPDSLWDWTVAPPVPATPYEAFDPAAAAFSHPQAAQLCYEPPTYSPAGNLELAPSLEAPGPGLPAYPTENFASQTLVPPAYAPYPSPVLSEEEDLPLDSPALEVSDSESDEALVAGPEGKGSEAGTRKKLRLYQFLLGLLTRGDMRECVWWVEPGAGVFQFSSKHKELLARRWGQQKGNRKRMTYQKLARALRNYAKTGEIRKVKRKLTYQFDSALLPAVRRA
Method in brief: as §1

ELK3 = target: T6, ELK3 (Homo sapiens, UniProt P41970 1-407); settings: protein: recombinant; tags: N-terminal GST; dsDNA, one strand shown
T6 sequence: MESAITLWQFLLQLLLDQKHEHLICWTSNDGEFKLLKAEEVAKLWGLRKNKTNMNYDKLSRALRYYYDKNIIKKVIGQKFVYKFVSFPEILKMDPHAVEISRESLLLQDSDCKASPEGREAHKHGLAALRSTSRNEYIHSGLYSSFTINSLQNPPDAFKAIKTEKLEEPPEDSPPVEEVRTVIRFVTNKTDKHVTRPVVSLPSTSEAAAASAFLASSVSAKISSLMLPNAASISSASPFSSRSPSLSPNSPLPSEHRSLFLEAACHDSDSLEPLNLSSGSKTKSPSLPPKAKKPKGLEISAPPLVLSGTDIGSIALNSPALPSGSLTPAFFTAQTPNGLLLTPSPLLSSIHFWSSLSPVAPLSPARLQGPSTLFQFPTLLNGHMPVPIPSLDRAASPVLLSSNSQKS
Method in brief: as §1

FEV = target: T7, FEV (Homo sapiens, UniProt Q99581 1-238); settings: protein: recombinant; tags: N-terminal GST; dsDNA, one strand shown
T7 sequence: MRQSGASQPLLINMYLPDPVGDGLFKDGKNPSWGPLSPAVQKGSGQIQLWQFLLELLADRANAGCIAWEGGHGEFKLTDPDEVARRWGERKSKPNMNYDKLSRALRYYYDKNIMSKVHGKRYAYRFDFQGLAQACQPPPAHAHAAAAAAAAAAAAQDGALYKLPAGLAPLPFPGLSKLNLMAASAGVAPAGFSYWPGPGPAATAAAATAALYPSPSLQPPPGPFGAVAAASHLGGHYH
Method in brief: as §1

ETV5 = ETV5 (Homo sapiens, UniProt P41161 1-510); settings: protein: recombinant; tags: N-terminal GST; dsDNA, one strand shown
Chain of ETV5 (P41161 whole entry): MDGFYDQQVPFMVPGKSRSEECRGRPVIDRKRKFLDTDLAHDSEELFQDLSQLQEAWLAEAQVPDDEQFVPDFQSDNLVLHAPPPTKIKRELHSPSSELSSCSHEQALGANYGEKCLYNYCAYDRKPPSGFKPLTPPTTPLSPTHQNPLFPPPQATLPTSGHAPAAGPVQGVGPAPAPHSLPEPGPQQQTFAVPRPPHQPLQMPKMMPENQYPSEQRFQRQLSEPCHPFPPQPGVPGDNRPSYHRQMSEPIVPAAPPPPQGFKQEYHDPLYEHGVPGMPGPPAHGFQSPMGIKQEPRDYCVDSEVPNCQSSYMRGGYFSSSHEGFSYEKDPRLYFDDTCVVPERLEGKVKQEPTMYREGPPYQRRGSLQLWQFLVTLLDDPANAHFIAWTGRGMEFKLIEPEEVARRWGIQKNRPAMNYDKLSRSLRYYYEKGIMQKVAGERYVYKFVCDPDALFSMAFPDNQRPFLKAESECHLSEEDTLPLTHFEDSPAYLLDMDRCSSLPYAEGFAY
Method in brief: as §1

HSF1 = HSF1 (Homo sapiens, UniProt Q00613 1-529); settings: protein: recombinant; tags: N-terminal GST; chain copies: 3; dsDNA, one strand shown
Chain of HSF1 (Q00613 whole entry): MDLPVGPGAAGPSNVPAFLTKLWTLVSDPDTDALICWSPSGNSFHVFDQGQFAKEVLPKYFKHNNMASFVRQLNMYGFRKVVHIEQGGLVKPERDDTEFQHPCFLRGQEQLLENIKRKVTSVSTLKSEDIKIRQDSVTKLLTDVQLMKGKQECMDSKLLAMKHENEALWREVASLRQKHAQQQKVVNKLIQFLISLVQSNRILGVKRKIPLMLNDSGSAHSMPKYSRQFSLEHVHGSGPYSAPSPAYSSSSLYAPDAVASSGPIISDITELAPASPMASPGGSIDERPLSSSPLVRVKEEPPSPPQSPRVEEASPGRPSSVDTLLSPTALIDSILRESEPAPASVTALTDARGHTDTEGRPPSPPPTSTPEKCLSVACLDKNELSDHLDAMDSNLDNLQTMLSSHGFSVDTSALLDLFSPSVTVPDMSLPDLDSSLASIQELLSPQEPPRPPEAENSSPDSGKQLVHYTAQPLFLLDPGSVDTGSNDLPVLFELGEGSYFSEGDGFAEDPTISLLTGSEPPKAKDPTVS
Method in brief: as §1

SPIC = target: T8, SPIC (Homo sapiens, UniProt Q8N5J4 1-248); settings: protein: recombinant; tags: N-terminal GST; dsDNA, one strand shown
T8 sequence: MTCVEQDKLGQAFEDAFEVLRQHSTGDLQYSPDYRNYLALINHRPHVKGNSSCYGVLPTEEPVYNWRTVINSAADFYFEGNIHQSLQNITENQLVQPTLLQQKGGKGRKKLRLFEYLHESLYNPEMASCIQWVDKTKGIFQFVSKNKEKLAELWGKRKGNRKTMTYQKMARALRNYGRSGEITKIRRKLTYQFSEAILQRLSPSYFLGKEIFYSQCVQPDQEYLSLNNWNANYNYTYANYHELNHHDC
Method in brief: as §1

ELF4 = ELF4 (Homo sapiens, UniProt Q99607 1-663); settings: protein: recombinant; tags: N-terminal GST; dsDNA, one strand shown
Chain of ELF4 (Q99607 whole entry): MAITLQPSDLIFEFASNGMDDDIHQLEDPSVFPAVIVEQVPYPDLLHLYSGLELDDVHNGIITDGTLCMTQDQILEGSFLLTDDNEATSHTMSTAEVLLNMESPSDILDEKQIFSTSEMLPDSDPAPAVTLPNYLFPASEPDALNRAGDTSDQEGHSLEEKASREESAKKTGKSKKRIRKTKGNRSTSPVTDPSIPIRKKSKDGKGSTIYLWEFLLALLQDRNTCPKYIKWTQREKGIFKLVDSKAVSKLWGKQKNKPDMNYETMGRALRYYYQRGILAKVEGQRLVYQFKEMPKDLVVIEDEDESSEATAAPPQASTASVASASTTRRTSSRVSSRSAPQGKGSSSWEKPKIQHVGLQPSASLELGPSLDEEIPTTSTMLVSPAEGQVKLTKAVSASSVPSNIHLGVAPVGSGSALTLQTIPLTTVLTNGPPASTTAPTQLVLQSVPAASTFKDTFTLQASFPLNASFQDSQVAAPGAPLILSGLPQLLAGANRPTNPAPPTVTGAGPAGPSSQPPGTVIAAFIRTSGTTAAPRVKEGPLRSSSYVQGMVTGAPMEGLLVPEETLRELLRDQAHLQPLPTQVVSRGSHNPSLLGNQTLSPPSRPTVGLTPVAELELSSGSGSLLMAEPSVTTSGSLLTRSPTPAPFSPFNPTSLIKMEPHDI
Method in brief: as §1

ELK4 = target: T9, ELK4 (Homo sapiens, UniProt P28324-2 1-405); settings: protein: recombinant; tags: N-terminal GST; dsDNA, one strand shown
T9 sequence: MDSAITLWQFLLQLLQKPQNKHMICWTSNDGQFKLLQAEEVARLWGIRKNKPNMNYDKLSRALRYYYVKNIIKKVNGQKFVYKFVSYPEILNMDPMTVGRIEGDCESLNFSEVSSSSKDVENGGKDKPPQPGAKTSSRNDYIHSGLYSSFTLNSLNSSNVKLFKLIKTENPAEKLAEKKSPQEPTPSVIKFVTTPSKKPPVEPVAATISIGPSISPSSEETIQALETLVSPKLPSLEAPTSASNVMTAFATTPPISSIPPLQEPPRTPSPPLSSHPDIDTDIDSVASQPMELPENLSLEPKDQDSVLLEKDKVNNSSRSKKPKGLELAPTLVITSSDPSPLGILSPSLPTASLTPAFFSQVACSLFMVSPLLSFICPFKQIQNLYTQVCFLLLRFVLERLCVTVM
Method in brief: as §1

ETV2 = target: T10, ETV2 (Homo sapiens, UniProt O00321 1-342); settings: protein: recombinant; tags: N-terminal GST; dsDNA, one strand shown
T10 sequence: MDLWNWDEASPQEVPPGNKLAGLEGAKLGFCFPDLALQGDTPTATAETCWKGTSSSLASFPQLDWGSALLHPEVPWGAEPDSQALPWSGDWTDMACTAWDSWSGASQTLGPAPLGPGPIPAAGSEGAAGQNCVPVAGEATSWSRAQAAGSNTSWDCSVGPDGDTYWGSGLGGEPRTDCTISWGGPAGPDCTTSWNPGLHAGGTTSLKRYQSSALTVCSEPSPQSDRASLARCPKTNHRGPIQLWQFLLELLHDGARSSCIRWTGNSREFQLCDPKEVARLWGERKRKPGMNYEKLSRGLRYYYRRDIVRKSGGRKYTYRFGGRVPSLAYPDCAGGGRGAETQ
Method in brief: as §1

ELF3 = target: T11, ELF3 (Homo sapiens, UniProt P78545 1-371); settings: protein: recombinant; tags: N-terminal GST; dsDNA, one strand shown
T11 sequence: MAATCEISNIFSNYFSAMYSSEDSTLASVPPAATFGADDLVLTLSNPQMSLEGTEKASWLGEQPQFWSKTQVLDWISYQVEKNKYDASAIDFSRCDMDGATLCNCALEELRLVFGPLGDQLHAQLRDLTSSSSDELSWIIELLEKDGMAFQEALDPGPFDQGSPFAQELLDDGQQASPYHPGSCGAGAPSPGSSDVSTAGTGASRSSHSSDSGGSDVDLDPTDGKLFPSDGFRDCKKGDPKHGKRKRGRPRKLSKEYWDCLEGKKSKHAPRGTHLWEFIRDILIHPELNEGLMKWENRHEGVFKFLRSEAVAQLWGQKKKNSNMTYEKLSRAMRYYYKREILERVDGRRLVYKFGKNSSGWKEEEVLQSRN
Method in brief: as §1

CRX = CRX (Homo sapiens, UniProt O43186 1-299); settings: protein: recombinant; tags: N-terminal GST; dsDNA, one strand shown
Chain of CRX (O43186 whole entry): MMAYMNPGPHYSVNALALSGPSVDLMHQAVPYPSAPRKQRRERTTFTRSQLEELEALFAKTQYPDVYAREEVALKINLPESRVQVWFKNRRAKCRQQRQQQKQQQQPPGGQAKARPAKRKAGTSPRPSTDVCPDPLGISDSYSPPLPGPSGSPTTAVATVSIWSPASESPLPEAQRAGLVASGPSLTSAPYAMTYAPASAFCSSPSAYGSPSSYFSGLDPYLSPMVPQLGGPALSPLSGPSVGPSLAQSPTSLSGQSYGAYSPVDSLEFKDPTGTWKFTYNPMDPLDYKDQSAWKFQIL
Method in brief: as §1

ETV1 = ETV1 (Homo sapiens, UniProt P50549 1-477); settings: protein: recombinant; tags: N-terminal GST; dsDNA, one strand shown
Chain of ETV1 (P50549 whole entry): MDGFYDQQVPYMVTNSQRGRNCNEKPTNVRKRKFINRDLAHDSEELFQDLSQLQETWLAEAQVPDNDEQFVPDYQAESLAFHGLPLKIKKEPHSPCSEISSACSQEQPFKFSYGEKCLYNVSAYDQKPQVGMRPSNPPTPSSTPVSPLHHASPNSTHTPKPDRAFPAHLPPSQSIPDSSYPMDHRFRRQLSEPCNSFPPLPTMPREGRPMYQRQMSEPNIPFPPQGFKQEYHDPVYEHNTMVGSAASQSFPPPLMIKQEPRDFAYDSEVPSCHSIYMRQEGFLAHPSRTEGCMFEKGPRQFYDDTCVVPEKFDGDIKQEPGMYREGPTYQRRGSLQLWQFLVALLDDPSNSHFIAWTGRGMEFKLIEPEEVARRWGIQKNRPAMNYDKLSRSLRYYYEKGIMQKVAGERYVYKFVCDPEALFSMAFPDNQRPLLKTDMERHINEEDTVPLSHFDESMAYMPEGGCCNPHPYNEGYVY
Method in brief: as §1

With CCTACA the binding signal (FLI1) was 1.35 fold enrichment (6-mer frequency, TF over GST control), the binding signal (ELK1) was 1.26 fold enrichment (6-mer frequency, TF over GST control) and the binding signal (GABPA) was 1.33 fold enrichment (6-mer frequency, TF over GST control). For the same sequence, the binding signal (ERG) was 1.21 fold enrichment (6-mer frequency, TF over GST control), the binding signal (ELF1) was 1.19 fold enrichment (6-mer frequency, TF over GST control) and the binding signal (EHF) was 1.18 fold enrichment (6-mer frequency, TF over GST control). The binding signal (SPI1) was 1.16 fold enrichment (6-mer frequency, TF over GST control), the binding signal (SPIB) was 1.17 fold enrichment (6-mer frequency, TF over GST control) and the binding signal (ELK3) was 1.19 fold enrichment (6-mer frequency, TF over GST control). For the same sequence, the binding signal (FEV) was 1.18 fold enrichment (6-mer frequency, TF over GST control), the binding signal (ETV5) was 1.26 fold enrichment (6-mer frequency, TF over GST control) and the binding signal (HSF1) was 1.07 fold enrichment (6-mer frequency, TF over GST control). The binding signal (SPIC) was 1.35 fold enrichment (6-mer frequency, TF over GST control), the binding signal (ELF4) was 1.22 fold enrichment (6-mer frequency, TF over GST control) and the binding signal (ELK4) was 1.31 fold enrichment (6-mer frequency, TF over GST control). The binding signal (ETV2) was 1.13 fold enrichment (6-mer frequency, TF over GST control), the binding signal (ELF3) was 1.13 fold enrichment (6-mer frequency, TF over GST control) and the binding signal (CRX) was 1.01 fold enrichment (6-mer frequency, TF over GST control). For the same sequence, the binding signal (ETV1) was 1.16 fold enrichment (6-mer frequency, TF over GST control).
